From PubChem BioAssay (NCATS)
Results filed as inconclusive are left out. Activity calls are given as the source filed them. Calls come from the whole dose curve; as a rule, active = well fitted cell-killing curve with a large enough effect; inconclusive = small, poorly fitted or top-dose-only effect, or effect the other way; inactive = flat fitted curve, though single readings scatter.

Key:
Assay in all cases: Primary qHTS to identify gynecologic anti-cancer compounds using libraries of approved drugs and bioactive compounds (AID 1345084); note: nearly all actives have a fitted effect of over 55% in size
C33A = details: Gynecologic cancer cell panel viability, ATPlite luminescence, 48 h; series mostly up to 57.5 µM
Summary of the method: (§1)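 In this quantitative HTS, cell killing is estimated from loss of ATP-dependent luciferase light. Cells see five compound concentrations over a 48 h exposure.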

CAOV3 = details: Gynecologic cancer cell panel viability, ATPlite luminescence, 48 h; series mostly up to 57.5 µM
Summary of the method: as §1

CASKI = details: Gynecologic cancer cell panel viability, ATPlite luminescence, 48 h; series mostly up to 57.5 µM
Summary of the method: as §1

Es-2 = details: Gynecologic cancer cell panel viability, ATPlite luminescence, 48 h; series mostly up to 57.5 µM
Summary of the method: as §1

HeLa = details: Gynecologic cancer cell panel viability, ATPlite luminescence, 48 h; series mostly up to 57.5 µM
Summary of the method: as §1

Hek293T = details: Gynecologic cancer cell panel viability, ATPlite luminescence, 48 h, control line for the selectivity index; series mostly up to 57.5 µM
Summary of the method: as §1

JEG-3 = details: Gynecologic cancer cell panel viability, ATPlite luminescence, 48 h; series mostly up to 57.5 µM
Summary of the method: as §1

OV90 = details: Gynecologic cancer cell panel viability, ATPlite luminescence, 48 h; series mostly up to 57.5 µM
Summary of the method: as §1

PA-1 = details: Gynecologic cancer cell panel viability, ATPlite luminescence, 48 h; series mostly up to 57.5 µM
Summary of the method: as §1

SKOV3 = details: Gynecologic cancer cell panel viability, ATPlite luminescence, 48 h; series mostly up to 57.5 µM
Summary of the method: as §1

Tov-21-G = details: Gynecologic cancer cell panel viability, ATPlite luminescence, 48 h; series mostly up to 57.5 µM
Summary of the method: as §1

Tov112D = details: Gynecologic cancer cell panel viability, ATPlite luminescence, 48 h; series mostly up to 57.5 µM
Summary of the method: as §1

Measured: Potency

C=C(C)C1Cc2c(ccc3c2OCC(c2ccc(O)cc2O)C3)O1 (stereo unspecified)
inactive: all assays above

CC1(C)O[C@H]2CC(=O)OC[C@@]23C1=C(O)C(=O)[C@]1(C)C3CC[C@@]2(C)[C@H](c3ccoc3)OC(=O)[C@H]3O[C@]321 (stereo partly specified)
inactive: all assays above

COC1OC(O)C2(CCC3(O2)C(C)CC2OC(=O)C4(C)CCCC3(C)C24)C1O (stereo unspecified)
inactive: all assays above

CC12CC(O)C(O)C=C1c1cc(O)cc(O)c1C(=O)O2 (stereo unspecified)
inactive: all assays above

CC(C)(CC(=O)N1CCCC1)NCC(=O)N1C[C@@H](F)C[C@H]1C#N
inactive: all assays above

O=C(/C=C/c1ccc(O)cc1)OCC1OC(O)C(OC2OC(CO)C(O)C(O)C2O)C(O)C1O (stereo unspecified)
inactive: all assays above

OC[C@@]1(O)CO[C@H](OC[C@H]2O[C@@H](OC(CCCCc3ccc(O)cc3)CCc3ccc(O)cc3)[C@H](O[C@H]3OC[C@](O)(CO)[C@H]3O)[C@@H](O)[C@@H]2O)[C@@H]1O (stereo partly specified)
inactive: all assays above

CC[C@@H](Nc1c(Nc2cccc(C(=O)N(C)C)c2O)c(=O)c1=O)c1ccc(C)o1
inactive: all assays above

CC(=O)C1CCC(=O)N1Cc1ccccc1 (stereo unspecified)
inactive: all assays above

CC1=C2C(=O)C=C(CO[C@@H]3O[C@H](CO)[C@@H](O)[C@H](O)[C@H]3O)[C@@H]2[C@H]2OC(=O)[C@H](C)[C@@H]2[C@@H](O)C1
inactive: all assays above

C=C1CCC2C(C)(C(=O)O)CCCC2(C)C1CC/C(C)=C\CO (stereo unspecified)
inactive: all assays above

Cc1onc(-c2c(Cl)cccc2Cl)c1CC(=O)NCc1ccc(OCC(F)(F)F)nc1
inactive: all assays above

CC[C@H](NC(=O)c1c(O)c(-c2ccccc2)nc2ccccc12)c1ccccc1
inactive: all assays above
